Among the data in PubChem BioAssay AID608 (Sanford-Burnham Center for Chemical Genomics, 2007) are outcome values, retold here.

Screen size: about 3,800 compounds; about 50 (1%) were called active. No rule for the calls is given here. This is one part of the list. Results with a measured potency or affinity are listed apart.

For this assay, the target named is Peptidyl-prolyl cis-trans isomerase FKBP1A (Homo sapiens) (UniProt P62942). Description: FKBP12 binders, biophysical, NMR detection (AID 608). As to conditions: NMR binding, purified FKBP12.
Sequence of Peptidyl-prolyl cis-trans isomerase FKBP1A (Homo sapiens) (P62942 whole entry, looked up): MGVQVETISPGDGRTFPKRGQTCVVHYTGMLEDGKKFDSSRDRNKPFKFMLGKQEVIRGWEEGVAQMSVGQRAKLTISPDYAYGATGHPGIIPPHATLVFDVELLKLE
As to `O=C(Nc1ccc(OCC(=O)N2CCOCC2)cc1)c1cccnc1`, the call was inactive.
